Test [1] has as its target Voltage-gated inwardly rectifying potassium channel KCNH2 (Homo sapiens) (UniProt Q12809). The test can be described thus: qHTS Assay for Small Molecule Inhibitors of the Human hERG Channel Activity (AID 588834). For activity change, negative = inhibition: top concentration of the series differs between compounds; % is set by controls: 0 for no effect and ±100 for the full control effect.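 Note: lower thallium flux fluorescence means stronger hERG block; nearly all actives have a fitted effect of over 50% in size.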 Note: potency is the fitted concentration of half-maximal effect. The procedure, abridged:
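hERG-BacMam U2OS, 2000 cells/well; 0.7X FluxOR loading 1 hr RT dark; cpd ~10 min 37 °C; stim buffer; FDSS fluorescence 2 min @ 1 s; AC50 Hill fit.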

For test [2], the target named is Luciferin 4-monooxygenase (Photinus pyralis) (UniProt P08659). The test can be described thus: Biochemical firefly luciferase enzyme assay for NPC (AID 624030).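 For activity change, negative = inhibition: purified P. pyralis luciferase at 10 nM with luciferin and ATP substrate; series mostly up to about 59 µM; 0% = DMSO and -100% = full luciferase inhibition by PTC124 control.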 Note: nearly all actives have a fitted effect of over 70% in size. Note: potency is the fitted concentration of half-maximal effect. The procedure, abridged: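 Purified P. pyralis luciferase at 10 nM in 50 mM Tris Acetate (final), luminescence read within 5 minutes of enzyme addition to compounds. Activity normalised to PTC124 versus DMSO; concentration-response curves classed by r2, magnitude and activity.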
Sequence of Luciferin 4-monooxygenase (Photinus pyralis) (P08659 whole entry, looked up): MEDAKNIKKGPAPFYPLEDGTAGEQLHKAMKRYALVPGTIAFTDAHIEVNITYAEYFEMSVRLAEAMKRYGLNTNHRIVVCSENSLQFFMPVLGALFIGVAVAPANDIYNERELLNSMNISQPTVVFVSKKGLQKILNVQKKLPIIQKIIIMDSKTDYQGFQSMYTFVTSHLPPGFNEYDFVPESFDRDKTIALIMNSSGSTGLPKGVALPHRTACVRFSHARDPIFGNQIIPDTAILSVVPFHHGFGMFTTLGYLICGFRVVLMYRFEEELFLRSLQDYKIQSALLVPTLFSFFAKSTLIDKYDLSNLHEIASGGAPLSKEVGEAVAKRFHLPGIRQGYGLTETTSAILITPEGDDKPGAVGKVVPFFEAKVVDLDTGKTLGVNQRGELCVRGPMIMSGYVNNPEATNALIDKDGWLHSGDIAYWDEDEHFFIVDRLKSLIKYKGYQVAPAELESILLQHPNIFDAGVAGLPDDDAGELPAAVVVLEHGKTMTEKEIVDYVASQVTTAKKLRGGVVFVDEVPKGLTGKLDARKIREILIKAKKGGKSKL

A short description of test [3]: S16 Schwann cell viability assay (CellTiter-Glo assay) (AID 624031).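 Note: native untransfected S16 rat Schwann cells; series mostly up to about 58 µM; plate controls were DMSO-treated cells for no effect and cell-free wells for full effect; nearly all actives have a fitted effect of over 70% in size.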 In outline: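 Counter-screen for cytotoxicity: parental S16 rat Schwann cells lacking the PMP22 reporters, treated 24 h with compound, viability from cellular ATP by CellTiter-Glo luminescence, normalized to DMSO (0%) and no-cell wells.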
Test [4] is described as follows: S16 Schwann cell PMP22 intronic element firefly luciferase assay (AID 624032).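 For activity change, negative = inhibition: series mostly up to about 58 µM; plate controls were DMSO for no effect and PTC124 positive control mean for full effect.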 Note: nearly all actives have a fitted effect of over 30% in size. Note: potency is the fitted concentration of half-maximal effect. The procedure, abridged:
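Rat S16 Schwann cells stably carrying firefly luciferase driven by a PMP22 intronic element, in 10% FBS, treated 24 h at 37 C. ONE-Glo luminescence normalized to PTC124 control and DMSO (0%); curves classed by r2, magnitude and activity.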

A short description of test [5]: S16 Schwann cell PMP22 intronic element beta-lactamase assay (AID 624044; calls by dose curve;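 note: 0% = DMSO and -100% = potassium clavulanate positive control; nearly all actives have a fitted effect of over 15% in size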). In outline:
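Rat S16 Schwann cells with beta-Lac driven by a PMP22 intronic element, compound-treated 24 h at 37 °C. LiveBLAzer FRET B/G read: 460 nm normalized to potassium clavulanate vs DMSO; 535 nm FRET as viability; concentration-effect curves classified.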

Test [6] concerns the target Glutaminase kidney isoform, mitochondrial (Homo sapiens) (UniProt O94925). The test can be described thus: qHTS for Inhibitors of Glutaminase (GLS): LOPAC Validation (AID 624146).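 Note: glutamate product detected by oxidase and peroxidase coupled Amplex red fluorescence gain; series mostly up to about 46 µM; % is set by controls: 0 for no effect and ±100 for the full control effect; nearly all actives have a fitted effect of over 60% in size.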 In outline: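 Enzyme dispensed in phosphate buffer (45 mM, pH 8.2, 0.02% Tween-20), compounds pinned in, then 1 mM L-glutamine solution and the glutamate oxidase–HRP–Amplex Red mix added; fluorescence read immediately and again after 30 min at room temperature.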

Results filed as inconclusive are left out. Unmarked numbers belong to inactive results. Activity calls are given as the source filed them. Unless noted, calls come from the whole dose curve; as a rule, active = well fitted curve in the direction sought with a large enough effect; inconclusive = small, poorly fitted or top-dose-only effect, or another doubt; inactive = no such curve, though single readings can be large; an effect the other way counts as inactive or inconclusive.

Sequence of Voltage-gated inwardly rectifying potassium channel KCNH2 (Homo sapiens) (Q12809 whole entry, looked up): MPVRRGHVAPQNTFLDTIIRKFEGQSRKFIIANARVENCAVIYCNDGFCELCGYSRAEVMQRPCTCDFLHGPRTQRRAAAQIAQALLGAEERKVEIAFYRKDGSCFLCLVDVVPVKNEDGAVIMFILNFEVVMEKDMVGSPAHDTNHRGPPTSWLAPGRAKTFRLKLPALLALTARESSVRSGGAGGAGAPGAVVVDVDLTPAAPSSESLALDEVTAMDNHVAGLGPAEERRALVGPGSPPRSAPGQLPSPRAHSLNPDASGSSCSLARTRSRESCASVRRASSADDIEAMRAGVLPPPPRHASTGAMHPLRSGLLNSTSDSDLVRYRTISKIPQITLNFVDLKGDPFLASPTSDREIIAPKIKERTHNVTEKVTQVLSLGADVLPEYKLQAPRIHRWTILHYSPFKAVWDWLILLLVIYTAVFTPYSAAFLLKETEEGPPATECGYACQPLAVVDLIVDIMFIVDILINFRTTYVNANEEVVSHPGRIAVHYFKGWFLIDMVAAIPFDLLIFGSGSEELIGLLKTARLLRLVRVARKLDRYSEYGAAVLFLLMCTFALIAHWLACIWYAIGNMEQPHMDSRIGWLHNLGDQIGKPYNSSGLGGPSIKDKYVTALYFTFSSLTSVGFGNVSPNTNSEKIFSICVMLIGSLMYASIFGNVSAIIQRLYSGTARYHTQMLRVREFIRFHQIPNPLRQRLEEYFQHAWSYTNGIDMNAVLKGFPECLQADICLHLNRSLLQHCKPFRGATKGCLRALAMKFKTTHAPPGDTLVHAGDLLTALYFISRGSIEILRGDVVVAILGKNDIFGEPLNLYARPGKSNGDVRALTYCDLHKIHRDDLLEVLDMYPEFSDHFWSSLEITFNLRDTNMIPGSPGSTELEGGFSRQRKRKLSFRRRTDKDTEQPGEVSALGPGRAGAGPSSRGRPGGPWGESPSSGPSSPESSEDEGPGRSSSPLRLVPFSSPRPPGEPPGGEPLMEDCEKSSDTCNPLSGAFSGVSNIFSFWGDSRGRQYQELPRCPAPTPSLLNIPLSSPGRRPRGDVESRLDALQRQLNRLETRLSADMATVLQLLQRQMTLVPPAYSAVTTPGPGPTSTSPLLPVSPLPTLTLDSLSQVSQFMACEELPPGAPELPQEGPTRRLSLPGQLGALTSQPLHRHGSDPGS
Sequence of Glutaminase kidney isoform, mitochondrial (Homo sapiens) (O94925 whole entry, looked up, canonical isoform): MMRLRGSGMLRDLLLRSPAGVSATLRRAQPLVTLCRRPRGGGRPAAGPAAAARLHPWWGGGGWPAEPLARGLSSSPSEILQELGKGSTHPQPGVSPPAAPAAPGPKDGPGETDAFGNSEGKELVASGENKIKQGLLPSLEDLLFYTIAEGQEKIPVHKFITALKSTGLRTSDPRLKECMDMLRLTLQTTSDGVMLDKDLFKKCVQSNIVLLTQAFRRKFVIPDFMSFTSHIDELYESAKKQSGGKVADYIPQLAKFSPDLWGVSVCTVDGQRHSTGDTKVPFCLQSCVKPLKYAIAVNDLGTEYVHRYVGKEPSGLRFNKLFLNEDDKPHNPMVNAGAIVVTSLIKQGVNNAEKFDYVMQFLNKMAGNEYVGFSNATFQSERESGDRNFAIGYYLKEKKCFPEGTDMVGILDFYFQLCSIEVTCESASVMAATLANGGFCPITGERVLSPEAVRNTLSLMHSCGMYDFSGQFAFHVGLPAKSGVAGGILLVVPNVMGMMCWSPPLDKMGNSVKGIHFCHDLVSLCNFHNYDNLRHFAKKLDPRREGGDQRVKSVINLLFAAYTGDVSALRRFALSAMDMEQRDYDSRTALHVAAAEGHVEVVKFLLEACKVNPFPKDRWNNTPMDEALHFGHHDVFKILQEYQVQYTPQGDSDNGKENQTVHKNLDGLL

With `CCC1(CC)C(=O)C=CNC1=O`, the Potency result in test [1], in test [2] and in test [4] was “inactive” each time. Further, in test [3], the result was inactive.
Regarding `CN1CCC(O)(c2ccc(F)cc2)C(C(=O)c2ccc(F)cc2)C1` (configuration not stated), the Potency in test [1] was 14.1 µM (active). Besides, the Potency result in test [2] and in test [4] was “inactive” each time. For the same molecule, the outcome in test [5] was inactive.
Regarding `COP(=S)(OC)Oc1ccc(S(=O)(=O)N(C)C)cc1`, the Potency result in test [1], in test [2] and in test [4] was “inactive” in each case. Also, the molecule was classed as inactive in test [3] and in test [5].
As for `COC1CC(=C(c2cccs2)c2cccs2)C[N+](C)(C)C1` (configuration not stated), the Potency entry in test [1], in test [2] and in test [4] was “inactive” each time. In test [3], the result was inactive.
`C[C@](O)(CS(=O)(=O)c1ccc(F)cc1)C(=O)Nc1ccc(C#N)c(C(F)(F)F)c1`: the Potency entry in test [1] and in test [2] was “inactive” each time. The Potency in test [4] is 16.1 µM (active).
With `NC(=O)CS(=O)C(c1ccccc1)c1ccccc1` (configuration not stated), the Potency result in test [1], in test [2] and in test [4] was “inactive” each time. Also, the call in test [3] was inactive.
Regarding `CC(C)=CC1C(C(=O)OCN2C(=O)C3=C(CCCC3)C2=O)C1(C)C` (configuration not stated), the Potency in test [1] is 20 µM (active). For the same molecule, the Potency result in test [2] was “inactive”. Besides, the outcome in test [3] and in test [5] was inactive.
As for `CCCCC/C=C\C/C=C\C/C=C\C/C=C\CCCC(=O)NCC(=O)O`, the Potency entry in test [1] and in test [6] was “inactive” throughout. In addition, the activity change, negative = inhibition in test [2] was -1.65% [at 5.2 µM]; in test [4], -9.07% [at 5.34 µM]. For the same molecule, in test [3], the activity change, negative = cytotoxicity was -23.3% [at 5.34 µM].
On to `O=c1[nH]oc2c1CCNC2`, for which the Potency entry in test [1], in test [2], in test [4] and in test [6] was “inactive” throughout. In test [3], the molecule was called inactive.
In the case of `Cc1nnc2n1-c1ccc(Cl)cc1C(c1ccccc1)=NC2`, the Potency entry in test [1], in test [2] and in test [4] was “inactive” in each case. Moreover, the call in test [3] and in test [5] was inactive.
On to `C=C(C)[C@H]1CN[C@H](C(=O)O)[C@H]1CC(=O)O`, for which the Potency entry in test [1], in test [2], in test [4] and in test [6] was “inactive” in each case. The outcome in test [3] was inactive.
For `NC(=O)c1cc([N+](=O)[O-])cc([N+](=O)[O-])c1`, the Potency result in test [1] and in test [2] was “inactive” in each case. The call in test [3] and in test [5] was inactive.
Consider `COc1c2c(cc3c1OCO3)CCN(C)C2`, for which the Potency result in test [1], in test [2] and in test [4] was “inactive” throughout. Further, the outcome in test [3] was inactive.
`CN1C(=O)CCS(=O)(=O)C1c1ccc(Cl)cc1` (configuration not stated): the Potency result in test [1], in test [2], in test [4] and in test [6] was “inactive” throughout. Besides, the molecule was classed as inactive in test [3].
For the molecule `COc1cccc([C@@]2(O)CCCC[C@@H]2CN(C)C)c1`, the Potency entry in test [1], in test [2] and in test [4] was “inactive” in each case. Besides, the molecule was called inactive in test [3] and in test [5].
As to `CNC(C)(C)Cc1ccccc1`, the Potency entry in test [1], in test [2] and in test [4] was “inactive” in each case. The molecule was classed as inactive in test [3].
Consider `CN1C(=O)NC(=O)C(C)(C2=CCCCC2)C1=O` (configuration not stated), for which the Potency result in test [1], in test [2] and in test [4] was “inactive” throughout. For the same molecule, the molecule was called inactive in test [3].
`CN=C1CN(O)C(c2ccccc2)=c2cc(Cl)ccc2=N1`: the Potency entry in test [1] was “inactive”.
On to `C=CCN1C[C@H](C)N([C@H](c2ccc(C(=O)N(CC)CC)cc2)c2cccc(OC)c2)C[C@H]1C`, for which the Potency in test [1] was 3.98 µM (active). Besides, the Potency result in test [2] is “inactive”.
Turning to `O=C1CN=C(c2ccccc2)c2cc([N+](=O)[O-])ccc2N1`, the Potency result in test [1], in test [2] and in test [4] was “inactive” throughout. Further, the molecule was classed as inactive in test [3] and in test [5].
On to `Cc1nnc2n1-c1ccc(Cl)cc1C(c1ccccc1Cl)=NC2`, for which the Potency entry in test [1], in test [2] and in test [4] was “inactive” in each case. In addition, the molecule was classed as inactive in test [3] and in test [5].
Consider `O=C1OC(c2ccc(O)c(S(=O)(=O)O)c2)(c2ccc(O)c(S(=O)(=O)O)c2)c2c(Br)c(Br)c(Br)c(Br)c21`, for which the Potency entry in test [1] and in test [4] was “inactive” throughout. Besides, the Potency in test [2] was 28.7 µM (active). Moreover, the call in test [3] and in test [5] was inactive.

(Values after PubChem BioAssay (NCATS).)
